Screens deposited in PubChem by Zoeller Lab, School of Medicine, Boston University.
Shown is part of a subset that was picked to be rich in hits.
PL biosyn Enam – phospholipid synthesis inhibitors, CHO cells, primary screen, ZR-82 cells, Enamine library, screen 3. ZR-82 CHO cells, pyrene fatty acid UV survival, CellTiter Blue; peroxisome-deficient CHO-K1 mutant line; plus DGAT-1, DGAT-2 and ACAT inhibitors. calls only at 10 µM. 0.4% of 20,000 active. AID 1347385, 2020;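 active means cell survival signal 2 SD away from solvent-only control wells, confirmed on one or two retests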;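 further: 3 h compound exposure then viability read about one day after UV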
Calls only; 0 = inactive; + = active, no number.

SMILES	PL biosyn Enam
c1cc2c(cc1-c1csc(N3CCOCC3)n1)OCCO2	0
CCN(CC)S(=O)(=O)c1ccc(N/N=C2\CCSc3ccc(F)cc32)nc1	0
S=C(NNc1ccnc2cc(Cl)ccc12)Nc1ccc(Cl)cc1Cl	+
CCOC(=O)c1sc(N=Nc2c(O)[nH]c(=S)[nH]c2=O)c(C(=O)OCC)c1C	0
Cn1nnnc1SCc1nc2ccccc2o1	0
Cc1cc(C)c(NC(=NCc2ccc3c(c2)OCO3)Nc2c(C)cc(C)cc2C)c(C)c1	0
O=C(CSc1nnc(-c2ccc3c(c2)OCO3)o1)CSc1nnc(-c2ccc3c(c2)OCO3)o1	0
Cc1[nH]c2ccccc2c1N=Nc1ccc(SC(F)F)cc1	+
Clc1ccccc1/C=N/NC1=Nc2cccc3cccc1c23	0
Cn1c(=O)c2c(ncn2CC(=O)NCCC2=CCCCC2)n(C)c1=O	0
C=CCN=c1scc(-c2cc3ccccc3o2)n1/N=C/c1ccccc1Br	0
CN=c1scc(-c2cc3ccccc3o2)n1/N=C/c1cccc(C(F)(F)F)c1	0
Cc1ncc(C[n+]2cccc(CO)c2)c(N)n1	0
CC(c1ccccc1)n1c(NS(=O)(=O)c2ccccc2)c(S(=O)(=O)c2ccccc2)c2nc3ccccc3nc21 (stereo not drawn)	0
CCOC(=O)c1c(N=CN(C)C)sc(C(=O)OC)c1C	0
Clc1ccc(NN=C2c3ccccc3-c3ccccc32)cc1	0
CCN(CC)c1ccc(N=Nc2c(Br)cc([N+](=O)[O-])cc2Br)cc1	0
C(=N\N1CCN(C(c2ccccc2)c2ccccc2)CC1)/c1c(-c2ccccc2)nc2ccccn12	0
Nc1nc(-c2ccccc2)c(N=Nc2ccc3c(c2)OCO3)s1	+
CCOC(=O)C1=C(CSc2nc3scc(-c4cccs4)c3c(=O)[nH]2)NC(=O)NC1C (stereo not drawn)	0
FC(F)Oc1ccccc1/C=N/Nc1nc(-c2ccncc2)nc2ccccc12	0
CCN(CC)S(=O)(=O)c1ccc(N=Nc2sc(N)nc2C)cc1	0
Fc1ccc(/C=N/Nc2nncc3ccccc23)cc1F	0
O=S(=O)(NCCc1ccccn1)C1=Cc2ccccc2CC1	0
Cc1[nH]c2ccccc2c1N=Nc1cccnc1	0
SMILES	PL biosyn Enam
CN=c1scc(-c2ccc(OC(F)F)cc2)n1/N=C/c1cc(OC)c(O)c(OC)c1	0
COc1ccc(OC)c(Nc2ncnc3sc4c(c23)CCC4)c1	0
CC(C)(C)c1cc(S(N)(=O)=O)c2cc(C(C)(C)C)ccc2c1	0
CC1(C)C2CC=C(/C=N/NC(=S)Nc3cccnc3)C1C2 (stereo not drawn)	0
O=C1CCCC(O)=C1N=Nc1ccc2c(c1)OCO2	0
CN1/C(=C\C=C(c2nc3ccccc3s2)c2nc3ccccc3s2)C(C)(C)c2ccccc21	0
Cc1[nH]c2ccccc2c1N=Nc1ccc2c(c1)OCO2	+
O=S1(=O)CCN2N=C(SCc3cccs3)SC2=N1	0
Cc1cc(C)c(S(=O)(=O)NCc2nnc3nc(C)cc(C)n23)c(C)c1	0
C/C(=N\Nc1ncnc2sc(C)c(C)c12)c1ccc(Cl)s1	+
Cc1cc(=S)nc(C(C)C)[nH]1	0
S=C(NN=C1C2CC3CC(C2)CC1C3)Nc1ccc(Cl)c(Cl)c1	0
CN(C)c1ccc(C2NCC(CSc3ncnc4sc5c(c34)CCC5)O2)cc1 (stereo not drawn)	0
C=CCNC(=S)Nc1ccc(F)c(Cl)c1	0
Fc1ccc(NN=C2c3ccccc3-c3ccccc32)cc1	+
CN1/C(=C\P(=Nc2ccc([N+](=O)[O-])cc2)(c2ccccc2)c2ccccc2)C(C)(C)c2ccccc21	0
Oc1ccc2ccccc2c1N=Nc1ncn[nH]1	0
O=C(c1ccc(=O)[nH]n1)N1CCN(C(=O)c2ccco2)CC1	0
CCCCn1c(=O)[nH]c(=O)c2c1nc(CSc1ncnc3sc4c(c13)CCC4)n2CCC	0
Oc1ccc(N=Nc2ccc(SC(F)F)cc2)c2cccnc12	0
FC(F)Sc1nc(-c2ccccc2)c(-c2ccccc2)n1C(F)F	0
COc1ccc(Oc2ccc(S(=O)(=O)C(F)(F)F)cc2[N+](=O)[O-])c([N+](=O)[O-])c1	0
Fc1ccc(-c2noc(CSc3nnc(C4CC4)n3C3CC3)n2)cc1	0
C/C(=N\NC(=S)NC1CCCCC1)c1cccs1	+
CSC1=C(SC)SC(=C2C(=O)c3ccccc3C2=O)S1	0
SMILES	PL biosyn Enam
Oc1ccc(N=Nc2ccc3c(c2)OCCO3)c2ncccc12	0
CC[n+]1ccc(/C=C/c2ccc(N(C)C)cc2)cc1	+
c1ccc(N=Nc2c3[nH]c4ccccc4nc-3c3ccccc23)cc1	+
Cc1c2c(nc3cc4c(cc13)OCO4)CCc1ccccc1-2	0
c1ccc2oc(CN3CCC(c4nc5ccccc5s4)CC3)nc2c1	0
C(=NCC12CC3CC(CC(C3)C1)C2)c1ccc2c(c1)OCCO2	0
Cc1nn(-c2ccccc2)c(N)c1N=Nc1ccccc1OC(F)F	+
Cc1nn(-c2ccccc2)c(N)c1N=Nc1ccc2ccccc2c1	0
Cc1nc(N)sc1N=Nc1ccc(Br)cc1	+
CC(C)NC(=S)N/N=C/C1=CCC2CC1C2(C)C (stereo not drawn)	+
CC(C)c1ccc(-c2nc3cc4c(cc3c(=O)o2)OCCO4)c(C(C)C)c1	0
O=c1cc(CN2CCc3sccc3C2c2cccs2)nc2ccc(Br)cn12 (stereo not drawn)	0
CN(CC(=O)Nc1sc2c(c1C(N)=O)CCCC2)C1CCCCC1	0
Cn1cnc([N+](=O)[O-])c1NC1CCCCCCC1	0
Clc1ccc(C2=CC(c3cccc(Br)c3)n3ncnc3N2)cc1 (stereo not drawn)	0
Fc1cc(Cl)ccc1NC(=S)Nc1ccc(Cl)c(Cl)c1	+
CCOC(=O)c1c(NC(=S)NC2CC3CCC2C3)sc(C)c1C (stereo not drawn)	0
O=C1Nc2c(Cl)cc(Cl)cc2/C1=N\n1cnc2sc3c(c2c1=O)CCCC3	0
Cc1occc1-c1nnc(SCc2nc(-c3cccs3)no2)n1C	0
O=S1(=O)CC/C(=N/Nc2ccc(Cl)cc2)c2cc(F)ccc21	+
Clc1c(-c2nnc(SCc3nc4ccccc4s3)o2)sc2ccccc12	0
C(=N\Nc1nncc2ccccc12)/c1ccc(N2CCC(c3ccccc3)=N2)cc1	0
Fc1ccc(NC(=S)Nc2ccc(Cl)c(C(F)(F)F)c2)cc1Cl	0
c1ccc2c(c1)CC/C(=N\Nc1nc3ccccc3s1)C2	0
CNc1snc(C)c1C(=O)OCC(=O)c1cc(C)n(C(C)C)c1C	0
SMILES	PL biosyn Enam
FC(F)(F)c1cc(NC(=S)Nc2ccc(Cl)c(Cl)c2)ccc1Cl	+
COc1ccc(C2=Cc3nc4ccccc4n3C3(C(F)(F)F)OC(c4ccccc4)=NN23)cc1 (stereo not drawn)	0
CCOC(=O)c1sc(N=Nc2[nH]c(C)c(C(=O)OCC)c2C)c(C(=O)OCC)c1C	+
Cc1[nH]c2ccccc2c1N=Nc1c(C)n(C)n(-c2ccccc2)c1=O	0
c1ccc(-c2nnc(-c3ccc4c(c3)OCO4)nc2-c2ccccc2)cc1	0
Nc1nc(-c2ccccc2)c(N=Nc2ccc3c(c2)OCCO3)s1	+
Cc1cc(C)nc(NNc2ncnc(N)c2[N+](=O)[O-])n1	0
CC1Sc2nnc(-c3ccc(C(C)(C)C)cc3)n2N=C1c1ccc(C(C)(C)C)cc1 (stereo not drawn)	0
O=c1cc(Cn2cnc3ccc(Cl)cc3c2=O)c2cc3c(cc2o1)CCC3	0
Clc1cccc(NN=C2c3ccccc3-c3ccccc32)c1	+
CN(C)c1ccc(N=Nc2ccc(SC(F)(F)F)cc2[N+](=O)[O-])cc1	0
CN1/C(=C\C=Nc2ccc(I)cc2)C(C)(C)c2ccccc21	0
